Source: PubChem BioAssay
FLuc modulator = inhibits or activates purified firefly luciferase, miR-21 counter-screen; P08659; Potency, µM (highest dose often 57.5 µM), for inactives: top-dose activity change, negative = inhibition, most hits filed as inhibitors; hit rate 6.9% among 360,000; purified FLuc, Km substrates, luminescence inhibition;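 note: plate controls were vehicle for no effect and reference inhibitor for full effect; nearly all actives have a fitted effect of over 55% in size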
Target sequence (P08659 whole entry, looked up): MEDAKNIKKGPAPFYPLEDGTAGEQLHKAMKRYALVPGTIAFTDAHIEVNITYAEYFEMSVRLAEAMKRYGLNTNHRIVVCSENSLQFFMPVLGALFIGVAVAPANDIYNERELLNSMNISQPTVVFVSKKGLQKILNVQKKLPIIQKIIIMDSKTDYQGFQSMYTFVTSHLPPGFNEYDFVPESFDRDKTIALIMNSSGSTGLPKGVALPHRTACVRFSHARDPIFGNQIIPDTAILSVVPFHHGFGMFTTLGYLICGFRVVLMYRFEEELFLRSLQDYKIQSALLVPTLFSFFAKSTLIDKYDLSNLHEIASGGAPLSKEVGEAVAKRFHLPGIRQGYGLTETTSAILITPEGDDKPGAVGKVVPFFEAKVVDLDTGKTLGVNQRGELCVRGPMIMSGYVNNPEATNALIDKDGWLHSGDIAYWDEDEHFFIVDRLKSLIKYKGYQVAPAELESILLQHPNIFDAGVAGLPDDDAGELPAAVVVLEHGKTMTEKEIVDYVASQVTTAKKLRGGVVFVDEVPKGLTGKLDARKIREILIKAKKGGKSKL
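Purified P. pyralis luciferase (10nM final) with 10uM D-luciferin and 10uM ATP (Km levels) in 50mM Tris acetate pH 7.5, 10mM Mg acetate, 0.01% Tween-20, 0.05% BSA; qHTS 6-point titration, ~60 µM downward; luminescence read.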
SMN2 splice enh = increases expression of the SMN2 splice variant. HEK293 SMN2-luciferase splicing reporter, luminescence, 30-36 h. Potency, µM (series often up to 46.1 µM), for inactives: at the top dose activity change, positive = activation, actives largely listed as activators. hit rate 2.8% among 210,000; note: % of control where 0% means no effect; nearly all actives have a fitted effect of over 55% in size
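HEK293 cells carry an SMN2 […]–luciferase reporter in which exon 7 inclusion puts luciferase in frame. Cells were plated 10-12 h before compound addition, then incubated 30-36 h at 37C. ONE-Glo luminescence was read; sodium butyrate at 4.5 mM final served as control.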
ELG1 genotox = inducers of genotoxicity in HEK293T ELG1-luciferase cells; hit rate 1.3% among 330,000; HEK293T ELG1-luciferase reporter, luminescence, 16 h; Potency, µM (highest dose often 46 µM), for inactives: top-dose activity change, positive = activation, most hits filed as activators; note: % of control where 0% means no effect; nearly all actives have a fitted effect of over 60% in size
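After overnight (16 hr) compound treatment at 37 °C, ELG1-luciferase HEK293T cells were lysed with ONE-Glo; luminescence quantified 30 min later at room temperature.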
NPC1 prom act = NPC1 promoter activation. Potency, µM (series often up to 9.22 µM), for inactives: top-dose activation, hits mostly activators. hit rate 2.4% among 320,000. Huh7 NPC1 promoter luciferase reporter, 24 h. AID 485313; note: % of control where 0% means no effect; nearly all actives have a fitted effect of over 60% in size
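Compounds in DMSO were transferred onto Huh7 NPC1-luciferase reporter cells pre-incubated 2 h; after 24 h at 37 °C, Amplite reagent was dispensed and luminescence recorded 10 min later.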
Rab9 promoter act = Rab9 promoter activation; Huh7 Rab9 promoter-luciferase reporter, luminescence, 24 h; Potency, µM (titrated, usually from 9.22 µM), for inactives: top-dose activation, negative = inhibition, most hits filed as activators; hit rate 2.8% among 320,000; note: % of control where 0% means no effect; nearly all actives have a fitted effect of over 60% in size
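Promoter activation is measured as luciferase luminescence in Huh7 cells stably transfected with a Rab9 promoter–luciferase construct, following 24 h compound exposure at 37 °C and 10 min reagent incubation at ambient temperature.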
KinaseGlo FLuc = Kinase-Glo luciferase inhibition (counter-screen); hit rate 0.28% among 200,000; Kinase-Glo luciferase, ATP luminescence, 8 min; Potency, µM (titrated, usually from 38.3 µM), without a hit: top-dose activity change, negative = inhibition, hits mostly inhibitors; AID 1379; note: % is set by controls: 0 for no effect and ±100 for the full control effect; nearly all actives have a fitted effect of over 60% in size
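Substrate mix (final 50 mM imidazole pH 7.2, 50 mM KCl, 7 mM MgCl2, 10 uM ATP, 0.01% Tween 20, 0.05% BSA) plus pin-tool compound, then Kinase-Glo detection mix; 8 min ambient, luminescence read.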
The depositor's hits bear a star; ? = inconclusive; / = no result shown; [ ] = remark or other dose. In the library only some 7.4% were active in any assay of this set; here they are far more common. Calls come from the whole dose curve; as a rule, active = well fitted curve in the direction sought with a large enough effect; inconclusive = small, poorly fitted or top-dose-only effect, or another doubt; inactive = no such curve, though single readings can be large; an effect the other way counts as inactive or inconclusive. Potency is the fitted concentration of half-maximal effect.

SMILES | FLuc modulator | SMN2 splice enh | ELG1 genotox | NPC1 prom act | Rab9 promoter act | KinaseGlo FLuc
c1ccc2c(c1)CCN(c1nc3ccccc3n3cnnc13)C2 | ? | 12.1% | -0.4% | -0.8% | 6.8% | 1.3%
COc1cc(-c2nnc(CSc3nnc(N)s3)o2)cc(OC)c1OC | 1.5% | 19.8% | 7.3% | -1.6% | -2.2% | 1.3%
O=C1c2ccccc2S(=O)(=O)N1CC1CC(c2ccccc2Cl)=NO1 (configuration not stated) | 2.69µM* | 3.98µM* | 11.6µM* | 3.16µM* | 3.16µM* | 4.0%
Cn1c(COc2ccccc2)nc2ccccc21 | 15.1µM* | / | ? | 3.98µM* | ? | /
CCOc1ccc(NC(=O)Nc2ccon2)cc1 | 23.9µM* | / | ? | 25.3% | ? | /
Cc1ccc2[nH]c(O)c(N=NC(N)=S)c2c1 | 2.0% | / | 4.8% | -3.6% | 0.6% | /
CCOC(=O)[C@@H]1[C@H]2COc3cc(OC)ccc3[C@H]2N2C(=O)N(c3ccc(C(F)(F)F)cc3)C(=O)[C@]12C | / | / | -8.6% | / | / | /
Cc1ccc(N(Cc2ccccc2)C(=O)c2cc(S(=O)(=O)N3CCOCC3)ccc2F)cc1 | 19µM* | / | 0.0% | -1.9% | 0.5% | /
Cc1ccc2nc(NC(=O)C3CC3C)sc2c1 (configuration not stated) | 5.36µM* | / | 13.4% | 1.12µM* | ? | /
CCC(c1nnc(SCC(=O)Nc2ccc(Cl)cc2C(F)(F)F)n1C1CCCCC1)N(C)C (configuration not stated) | 0.0% | / | -1.3% | 0.1% | -5.0% | /
Cc1ccc(CN2CC(C(=O)Nc3ccncc3)CC2=O)cc1 (configuration not stated) | -0.5% | / | -2.5% | -0.8% | 14.9% | /
CC(C)c1ccc(NC(=O)COC(=O)C2CCCCC2)cc1 | 1.2µM* | / | 5.7% | 10.7% | 17.1% | /
CC(=O)c1cccc(OCc2cc(C(=O)NCCC3=CCCCC3)no2)c1 | 9.53µM* | / | ? | 2.51µM* | ? | /
O=C(Nc1ccc(OCc2ccccc2)cc1)c1ccccc1 | 1.2% | ? | 16.4% | ? | ? | -10.1%
NC(=O)Cn1nnc(-c2ccc(NC(=O)c3ccc(F)cc3)cc2)n1 | ? | 14.1µM* | ? | ? | ? | -0.9%
Cc1ccc(OC(C)C(=O)Nc2ccccc2C(=O)NCc2cccnc2)cc1C (configuration not stated) | -2.3% | / | -13.5% | -3.1% | -0.3% | /
Cc1cc(=O)oc2c(C)c(OC(C)C(=O)NCC3CCC(C(=O)O)CC3)ccc12 (configuration not stated) | -0.5% | / | 1.1% | 6.3% | -1.3% | /
NC(N)=NC(N)=Nc1ccc(C(=O)O)cc1 | / | -3.4%[9.22 µM] | / | / | / | -1.4%[7.66 µM]
Cc1ccc(S(=O)(=O)C(CNC(=O)C(=O)NCCc2ccccc2)c2cccs2)cc1 (configuration not stated) | -9.0% | / | / | / | / | /
COCC(C)NC(=O)c1cc2cccc([N+](=O)[O-])c2[nH]1 (configuration not stated) | -18.6% | / | -5.4% | 14.8% | 17.5% | /
CCCCOC(=O)c1ccc(NC(=O)c2ccoc2C)cc1 | ? | ? | 20.6µM* | 20.6% | ? | -2.4%
CCc1nnc(NC(=O)CSc2ccc(-c3cccs3)nn2)s1 | 10.7µM* | -5.0% | -14.4% | -0.4% | 1.8% | 2.0%
O=C(Nc1scc(-c2ccccc2)c1C(=O)O)c1ccc(F)cc1 | 12µM* | / | 5.1% | 29.1% | ? | /
CCC(/C=C1\Sc2ccc(OC)cc2N1CCO)=C\c1sc2ccc(OC)cc2[n+]1CCO | 15.1µM* | -73.5% | -10.8% | -4.3% | -9.4% | 10µM*
CCCOc1ccc(CNC(=O)C2CCCN(c3nc4c(C)cc(C)cc4s3)C2)cc1 (configuration not stated) | 0.0% | 3.1% | / | / | / | /
SMILES | FLuc modulator | SMN2 splice enh | ELG1 genotox | NPC1 prom act | Rab9 promoter act | KinaseGlo FLuc
Cc1ccc(-c2cc(C(=O)N/N=C/c3ccco3)[nH]n2)cc1 | 21.3µM* | 15.8% | 8.7% | -0.9% | 14.6% | -3.3%
COc1ccc(NS(=O)(=O)c2cccc(C(=O)N/N=C/c3ccc4c(c3)OCCO4)c2)cc1 | -1.2% | 21.1% | 1.2% | 0.1% | -2.7% | -1.2%
Cc1c(C(=O)OCCN2CCCCC2)oc2ccccc12 | 19µM* | 1.4% | 1.6% | -0.3% | 4.6% | -1.0%
CCC1=[N+](CC(=O)c2ccc(Br)cc2)CCn2c(C)ccc21 | -1.1% | / | 2.6% | 1.41µM* | ? | /
CC(C)Cn1c(N)c(C(=O)COC(=O)Cc2cccc(C(F)(F)F)c2)c(=O)n(C)c1=O | 7.6% | / | 17.4% | -0.2% | -3.8% | /
COc1ccccc1NC(=O)Nc1ccccc1C(N)=O | -17.9% | -0.7% | 3.4% | 5.2% | 0.7% | -3.3%
Cc1cc(C(=O)Nc2sc(C)c(C)c2C#N)no1 | 19µM* | / | 11.2µM* | 24.2% | 7.9% | -5.6%
C[C@H](CO)N1C[C@H](C)[C@@H](CN(C)C(=O)Nc2ccc(C(F)(F)F)cc2)Oc2c(NC(=O)CCC(F)(F)F)cccc2C1=O | / | / | -0.6% | / | / | /
Cc1ccnc(Nc2nc(-c3ccccc3)cs2)c1 | 1.07µM* | / | ? | 1.41µM* | ? | /
Cc1cc(C)nc(SCCc2cccc[n+]2C)n1 | / | -1.5%[9.22 µM] | / | / | / | -6.2%[7.66 µM]
COc1ccc(-c2csc3nc(-c4cccnc4)nc(N4CCC(C(N)=O)CC4)c23)cc1OC | 1.6% | 14.1µM* | -2.4% | -0.8% | -2.7% | 8.3%
COc1ccc(/C=C/C(=O)Nc2ccccc2C(F)(F)F)cc1 | ? | ? | 9.6% | ? | ? | -8.6%
O=C(c1cc2cc3ccc(Cl)cc3nc2o1)N1CCCCCC1 | 2.69µM* | / | ? | 2.51µM* | 3.55µM* | /
Cc1ccc(CC2CC(=O)N(c3ncccn3)C2=O)cc1 (configuration not stated) | 1.2% | / | 1.0% | -0.9% | -2.2% | /
CSCCC(=O)N1CCCC(CNC(=O)c2ccc(-c3ccccc3)cc2)C1 (configuration not stated) | 12µM* | -14.1% | -2.2% | -1.9% | 0.2% | -4.9%
Cc1cc(-c2nc3cccnc3s2)ccc1NS(=O)(=O)c1cccs1 | 13.5µM* | / | ? | ? | 1.58µM* | /
Cc1c(CCC(=O)N2CCC(C(=O)NCCCCCC(=O)O)CC2)c(=O)oc2cc3oc4c(c3cc12)CCCC4 | 13.5µM* | / | 9.5% | -3.1% | -39.1% | /
COc1cccc(-c2csc(N3CCN(C(=S)NCC(C)C)CC3)n2)c1 | ? | / | -3.0% | -1.4% | -4.5% | /
COc1cccc(S(=O)(=O)NCC(=O)Nc2ccc(C(C)(C)C)cc2)c1 | ? | -17.2% | -5.0% | 0.4% | -2.9% | -2.7%
O=C(/C=C\N1CCOCC1)c1ccc(Br)cc1 | 15.1µM* | / | ? | ? | ? | /
O=C(NCC(c1ccc2c(c1)OCO2)N1CCN(c2ccccc2)CC1)C(=O)Nc1cccc(F)c1 (configuration not stated) | 1.2% | / | / | / | / | /
